PubChem BioAssay
Active and inactive are the calls of the source.

Tests used:
[1] = system: PRMT1 (protein arginine N-methyltransferase 1); assay: PRMT1 binders on small-molecule microarrays, primary screen, biochemical, small-molecule microarray, 635 nm fluorescence (AID 1088); conditions: small-molecule microarray binding, higher = more signal;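 further: binding of Prmt1 protein to compounds spotted on small-molecule microarray slides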
[2] = yeast growth modulation, basal conditions, primary screen, YJM789 clinical isolate, OD600, 24 h (AID 1089);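 further: growth of clinical yeast isolate S. cerevisiae YJM 789 seeded 1000 cells per well; test concentration not given here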; conditions: S. cerevisiae YJM789 growth, higher = more signal, called active from +8 up or from −8 down
[3] = fission yeast growth modulation, primary screen, strain 972, OD600, 24 h, no modulator (AID 1090);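 further: basal condition with compound alone and no growth modifier present; test concentration not given here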; conditions: S. pombe 972 growth, higher = more signal, called active from +8 up or from −8 down
[4] = S. cerevisiae growth modulation with rapamycin, primary screen, strain BY4716, OD600, 96 h (AID 1091); conditions: higher = more signal, called active from +8 up or from −8 down; further: test concentration not given here
[5] = target: Torsin-1A-interacting protein 2 (Homo sapiens) (UniProt Q8NFQ8); assay: LULL1 binders on small-molecule microarray, primary screen, cell lysate, human LULL1 lysate, 635/667 nm fluorescence (AID 1092); conditions: hLULL1 lysate binding, 635 nm fluorescence, higher = more signal;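 further: probe is lysate of COS7 cells overexpressing human LULL1; score merges per-feature 667 nm fluorescence with signal-to-noise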
Sequence of Torsin-1A-interacting protein 2 (Homo sapiens) (Q8NFQ8 whole entry, looked up): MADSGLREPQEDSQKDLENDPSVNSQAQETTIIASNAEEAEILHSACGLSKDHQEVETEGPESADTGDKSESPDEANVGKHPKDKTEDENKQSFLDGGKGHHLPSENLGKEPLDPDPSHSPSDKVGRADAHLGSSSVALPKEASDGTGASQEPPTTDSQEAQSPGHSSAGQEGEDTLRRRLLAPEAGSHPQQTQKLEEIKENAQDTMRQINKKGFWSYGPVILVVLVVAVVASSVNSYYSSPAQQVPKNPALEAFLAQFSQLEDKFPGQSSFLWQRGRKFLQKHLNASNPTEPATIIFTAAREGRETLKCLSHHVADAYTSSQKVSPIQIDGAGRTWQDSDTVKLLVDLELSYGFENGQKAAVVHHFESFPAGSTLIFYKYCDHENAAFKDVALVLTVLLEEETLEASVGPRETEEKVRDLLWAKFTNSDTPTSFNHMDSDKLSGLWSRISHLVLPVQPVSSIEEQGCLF

[6] = E. coli growth modulation, two-sided OD650, primary screen, E. coli filamentation project, strain DRC41, 24 h (AID 1093); conditions: OD650, 24 h, higher = more signal, called active from +8 up or from −8 down;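 further: MC1000 strain lacking acrAB efflux and sulA so SOS filamentation is blocked; test concentration not given here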
[7] = small-molecule microarray binders of probe aLefty2, primary screen, biochemical, biotinylated probe, 635/667 nm fluorescence (AID 1094); conditions: higher = more signal;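 further: score merges spot fluorescence near 667 nm with spot signal-to-noise ratio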
[8] = system: Noggin (protein binding on small-molecule microarray); assay: Noggin binders on small-molecule microarray, primary screen, biochemical, 635/667 nm fluorescence (AID 1095); conditions: 635 nm fluorescence, higher = more signal;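 further: score merges 667 nm feature fluorescence with signal to noise over triplicate slides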
[9] = target: Neurogenic locus notch homolog protein 3 (Homo sapiens) (UniProt Q9UM47); assay: NOTCH3 binders on small-molecule microarray, primary screen, biochemical, 635/667 nm fluorescence (AID 1096); conditions: NOTCH3 binding, 635 nm fluorescence, higher = more signal
Sequence of Neurogenic locus notch homolog protein 3 (Homo sapiens) (Q9UM47 whole entry, looked up): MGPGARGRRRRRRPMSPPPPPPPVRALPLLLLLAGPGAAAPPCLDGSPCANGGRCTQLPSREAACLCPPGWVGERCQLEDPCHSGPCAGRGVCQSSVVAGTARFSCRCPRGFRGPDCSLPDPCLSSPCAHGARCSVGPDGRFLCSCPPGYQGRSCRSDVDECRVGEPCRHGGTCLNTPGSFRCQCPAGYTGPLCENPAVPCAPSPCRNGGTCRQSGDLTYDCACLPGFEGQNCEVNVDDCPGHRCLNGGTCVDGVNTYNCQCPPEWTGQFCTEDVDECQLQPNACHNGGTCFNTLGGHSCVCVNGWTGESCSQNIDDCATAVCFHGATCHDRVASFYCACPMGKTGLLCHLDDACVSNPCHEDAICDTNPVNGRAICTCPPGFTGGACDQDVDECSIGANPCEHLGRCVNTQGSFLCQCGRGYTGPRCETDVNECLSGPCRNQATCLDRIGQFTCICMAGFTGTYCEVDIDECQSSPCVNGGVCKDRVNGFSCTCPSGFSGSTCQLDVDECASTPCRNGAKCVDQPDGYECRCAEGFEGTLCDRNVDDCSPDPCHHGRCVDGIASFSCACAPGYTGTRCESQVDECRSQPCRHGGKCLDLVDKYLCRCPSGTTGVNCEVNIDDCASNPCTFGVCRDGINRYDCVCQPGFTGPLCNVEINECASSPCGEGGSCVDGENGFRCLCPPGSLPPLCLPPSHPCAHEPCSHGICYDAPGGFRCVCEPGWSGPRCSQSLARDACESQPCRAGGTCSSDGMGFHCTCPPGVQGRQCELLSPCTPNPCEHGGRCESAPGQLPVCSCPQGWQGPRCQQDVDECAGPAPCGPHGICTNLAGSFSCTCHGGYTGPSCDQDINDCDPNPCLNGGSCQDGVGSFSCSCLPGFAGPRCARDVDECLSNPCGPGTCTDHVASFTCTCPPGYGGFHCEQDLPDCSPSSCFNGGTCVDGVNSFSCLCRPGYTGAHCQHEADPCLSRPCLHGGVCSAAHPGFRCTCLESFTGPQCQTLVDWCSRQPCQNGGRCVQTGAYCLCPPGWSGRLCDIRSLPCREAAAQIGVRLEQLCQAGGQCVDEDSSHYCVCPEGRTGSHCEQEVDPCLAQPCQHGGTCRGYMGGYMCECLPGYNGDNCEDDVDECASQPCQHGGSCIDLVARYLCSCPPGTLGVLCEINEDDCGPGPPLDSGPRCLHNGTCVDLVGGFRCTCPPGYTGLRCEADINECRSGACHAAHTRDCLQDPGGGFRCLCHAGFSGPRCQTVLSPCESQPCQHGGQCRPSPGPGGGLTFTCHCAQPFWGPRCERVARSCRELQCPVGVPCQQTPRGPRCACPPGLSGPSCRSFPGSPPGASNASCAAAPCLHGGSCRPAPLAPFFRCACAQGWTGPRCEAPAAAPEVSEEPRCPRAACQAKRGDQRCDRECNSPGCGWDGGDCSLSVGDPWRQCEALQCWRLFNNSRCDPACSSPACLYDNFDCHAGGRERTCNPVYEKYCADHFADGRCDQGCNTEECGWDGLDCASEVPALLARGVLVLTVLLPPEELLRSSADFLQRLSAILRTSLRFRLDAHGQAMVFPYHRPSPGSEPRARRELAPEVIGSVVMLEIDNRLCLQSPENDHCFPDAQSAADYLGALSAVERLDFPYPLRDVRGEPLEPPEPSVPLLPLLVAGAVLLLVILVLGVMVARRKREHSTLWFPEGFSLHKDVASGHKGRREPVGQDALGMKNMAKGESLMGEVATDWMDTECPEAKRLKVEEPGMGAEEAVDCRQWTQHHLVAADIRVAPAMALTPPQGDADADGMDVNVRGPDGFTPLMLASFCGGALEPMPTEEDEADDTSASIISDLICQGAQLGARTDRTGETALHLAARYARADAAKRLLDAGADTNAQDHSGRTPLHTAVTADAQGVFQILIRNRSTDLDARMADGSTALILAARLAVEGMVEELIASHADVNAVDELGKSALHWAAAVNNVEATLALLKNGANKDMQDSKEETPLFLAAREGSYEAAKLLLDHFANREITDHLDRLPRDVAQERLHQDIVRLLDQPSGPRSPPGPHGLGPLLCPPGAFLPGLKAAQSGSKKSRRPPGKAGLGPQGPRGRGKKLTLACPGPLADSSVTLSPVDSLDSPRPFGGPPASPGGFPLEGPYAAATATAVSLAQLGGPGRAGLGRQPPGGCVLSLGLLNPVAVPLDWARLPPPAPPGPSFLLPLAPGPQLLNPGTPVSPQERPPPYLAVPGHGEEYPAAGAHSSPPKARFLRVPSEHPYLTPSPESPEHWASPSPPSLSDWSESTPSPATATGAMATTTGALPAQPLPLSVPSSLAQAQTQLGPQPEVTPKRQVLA

[10] = small-molecule microarray binders of probe aEGFR, primary screen, biochemical, biotinylated probe, 635/667 nm fluorescence (AID 1097); conditions: higher = more signal;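 further: probe is a biotinylated anti-EGFR antibody binding compounds printed on slides; score combines fluorescence near 667 nm and signal to noise of each spot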
[11] = system: Plasmodium falciparum Sir2 (PF13_0152, Sir2A); assay: pfSir2 binders on small-molecule microarrays, primary screen, biochemical, small-molecule microarray, 635 nm fluorescence (AID 1098); conditions: small-molecule microarray binding, fluorescence 635 nm; higher = more signal;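 further: score merges spot fluorescence intensity with its signal-to-noise ratio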
[12] = small-molecule microarray binders of probe aDKK1, primary screen, biochemical, biotinylated probe, 635/667 nm fluorescence (AID 1099); conditions: higher = more signal;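 further: score merges 667nm spot fluorescence with signal to noise across triplicate slides; reference of the scale not given here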
[13] = small-molecule microarray binders of probe aCHRDL2, primary screen, biochemical, biotinylated probe, 635/667 nm fluorescence (AID 1100); conditions: higher = more signal
[14] = splicing luciferase reporter signal modulators, primary screen, spliceosome inhibition project, cell-based, HEK293, splice +/- reporter (AID 1101); conditions: luminescence, 24 h, higher = more signal, called active from +8 up or from −8 down;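 further: HEK293 cells carrying a splicing-competent luciferase reporter gene; test concentration not given here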
[15] = target: Fibroblast growth factor 10 (Homo sapiens) (UniProt O15520); assay: FGF10 binders on small-molecule microarrays, primary screen, biochemical, small-molecule microarray, 635 nm fluorescence (AID 1102); conditions: FGF10 binding, fluorescence 635 nm, higher = more signal
Sequence of Fibroblast growth factor 10 (Homo sapiens) (O15520 whole entry, looked up): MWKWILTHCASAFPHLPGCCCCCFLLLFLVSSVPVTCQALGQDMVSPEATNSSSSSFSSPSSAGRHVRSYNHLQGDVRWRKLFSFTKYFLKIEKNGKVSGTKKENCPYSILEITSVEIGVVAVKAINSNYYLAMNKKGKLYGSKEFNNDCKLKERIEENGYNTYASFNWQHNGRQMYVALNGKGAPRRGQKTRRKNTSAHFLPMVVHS

[16] = system: glycogen synthase kinase-3 (GSK3A per assay name; protocol says GSK3B); assay: GSK3 binders on small-molecule microarrays, primary screen, biochemical, small-molecule microarray, 635 nm fluorescence, GSK3A (AID 1103); conditions: small-molecule microarray binding, fluorescence 635 nm; higher = more signal; further: the record names both GSK3A and GSK3B
[17] = target: Epidermal growth factor receptor (Homo sapiens) (UniProt P00533); assay: EGFR binders on small-molecule microarrays, primary screen, biochemical, small-molecule microarray, 635 nm fluorescence (AID 1104); conditions: EGFR binding, higher = more signal;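 further: score merges 667 nm emission intensity with spot signal to noise over triplicate slides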
Sequence of Epidermal growth factor receptor (Homo sapiens) (P00533 whole entry, looked up): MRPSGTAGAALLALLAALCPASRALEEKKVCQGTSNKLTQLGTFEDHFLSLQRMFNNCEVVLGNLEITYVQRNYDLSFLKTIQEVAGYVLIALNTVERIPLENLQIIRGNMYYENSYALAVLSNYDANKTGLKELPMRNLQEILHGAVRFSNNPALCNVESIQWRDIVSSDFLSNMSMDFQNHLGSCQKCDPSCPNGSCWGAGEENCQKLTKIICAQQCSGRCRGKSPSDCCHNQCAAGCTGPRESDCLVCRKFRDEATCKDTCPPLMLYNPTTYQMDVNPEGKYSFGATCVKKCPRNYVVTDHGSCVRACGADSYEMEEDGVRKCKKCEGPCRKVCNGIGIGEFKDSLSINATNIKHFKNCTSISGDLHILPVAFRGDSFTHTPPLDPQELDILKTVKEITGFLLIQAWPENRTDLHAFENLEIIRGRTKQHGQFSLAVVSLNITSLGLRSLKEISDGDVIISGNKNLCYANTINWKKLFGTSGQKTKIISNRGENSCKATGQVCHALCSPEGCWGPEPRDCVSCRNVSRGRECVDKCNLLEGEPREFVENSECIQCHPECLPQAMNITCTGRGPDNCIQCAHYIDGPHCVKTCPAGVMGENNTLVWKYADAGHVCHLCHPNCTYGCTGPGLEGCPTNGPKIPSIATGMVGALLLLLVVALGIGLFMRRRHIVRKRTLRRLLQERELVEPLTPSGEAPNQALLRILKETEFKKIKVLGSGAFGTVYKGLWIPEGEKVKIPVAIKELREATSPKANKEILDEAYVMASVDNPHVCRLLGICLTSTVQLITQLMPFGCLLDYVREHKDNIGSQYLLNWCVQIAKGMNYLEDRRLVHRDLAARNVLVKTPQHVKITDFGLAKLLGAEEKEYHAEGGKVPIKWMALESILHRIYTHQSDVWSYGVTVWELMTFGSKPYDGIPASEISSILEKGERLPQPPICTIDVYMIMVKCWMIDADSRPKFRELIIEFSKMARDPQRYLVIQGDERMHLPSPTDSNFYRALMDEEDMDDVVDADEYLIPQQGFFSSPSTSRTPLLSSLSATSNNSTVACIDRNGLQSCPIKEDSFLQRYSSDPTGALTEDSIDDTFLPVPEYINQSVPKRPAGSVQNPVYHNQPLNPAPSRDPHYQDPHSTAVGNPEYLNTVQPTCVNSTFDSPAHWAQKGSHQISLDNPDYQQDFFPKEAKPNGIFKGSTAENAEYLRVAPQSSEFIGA

[18] = target: Follistatin-related protein 3 (Homo sapiens) (UniProt O95633); assay: FSTL3 binders on small-molecule microarrays, primary screen, biochemical, small-molecule microarray, 635 nm fluorescence (AID 1105); conditions: FSTL3 binding, higher = more signal;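 further: score merges emission near 667 nm and signal to noise per printed spot across three slides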
Sequence of Follistatin-related protein 3 (Homo sapiens) (O95633 whole entry, looked up): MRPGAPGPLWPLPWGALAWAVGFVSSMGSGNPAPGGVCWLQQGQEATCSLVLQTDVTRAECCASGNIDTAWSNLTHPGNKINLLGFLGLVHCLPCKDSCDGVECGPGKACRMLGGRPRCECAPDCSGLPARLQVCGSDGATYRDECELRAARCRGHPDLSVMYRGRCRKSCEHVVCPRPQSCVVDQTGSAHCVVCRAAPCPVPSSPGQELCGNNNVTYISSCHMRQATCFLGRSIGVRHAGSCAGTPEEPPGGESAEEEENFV

[19] = target: Dickkopf-related protein 1 (Homo sapiens) (UniProt O94907); assay: DKK1 binders on small-molecule microarrays, primary screen, biochemical, small-molecule microarray, 635 nm fluorescence scan (AID 1106); conditions: DKK1 binding, higher = more signal;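 further: score merges emission near 667 nm with signal to noise over three replicate slides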
Sequence of Dickkopf-related protein 1 (Homo sapiens) (O94907 whole entry, looked up): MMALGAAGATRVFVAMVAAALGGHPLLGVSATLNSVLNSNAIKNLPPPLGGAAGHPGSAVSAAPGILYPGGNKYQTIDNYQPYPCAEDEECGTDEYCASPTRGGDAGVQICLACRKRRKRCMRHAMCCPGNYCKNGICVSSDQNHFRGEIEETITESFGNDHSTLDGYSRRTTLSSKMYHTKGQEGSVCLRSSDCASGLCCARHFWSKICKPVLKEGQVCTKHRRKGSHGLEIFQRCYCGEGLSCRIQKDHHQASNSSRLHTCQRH

[20] = system: Inhibin beta A chain (activin A); assay: INHBA (activin A) binders on microarrays, primary screen, biochemical, small-molecule microarray, 635 nm fluorescence scan (AID 1107); conditions: small-molecule microarray binding, higher = more signal;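 further: mouse activin A protein probed at 4.33 µg/mL on printed slides; score merges bound-protein fluorescence near 667 nm with spot signal-to-noise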

SMILES: Cc1ccc(S[C@]2(C(=O)O)CC(=O)N(Cc3ccccc3Cl)[C@@H]2c2ccc(CO)cc2I)cc1
- composite z-score [1]: 0.765
- z-score [2]: -0.923 (inactive)
- z-score [3]: -1.71 (inactive)
- z-score [4]: 1.21 (inactive)
- composite z-score [5]: 0.198
- z-score [6]: -0.852 (inactive)
- composite z-score [7]: -0.131
- composite z-score [8]: -0.678
- composite z-score [9]: -0.162
- composite z-score [10]: 0.519
- composite z-score [11]: 0.534
- composite z-score [12]: 1.47
- composite z-score [13]: -0.217
- z-score [14]: -0.565 (inactive)
- composite z-score [15]: -0.054
- composite z-score [16]: 0.202
- composite z-score [17]: 0.0365
- composite z-score [18]: 0.653
- composite z-score [19]: 1.18
- composite z-score [20]: 0.164

SMILES: O=C1O[C@H](c2ccccc2)[C@H](c2ccccc2)N2[C@H]1[C@@H](C(=O)Nc1nc3ccccc3s1)[C@]1(C(=O)Nc3ccc(C#CCCO)cc31)[C@H]2c1ccc(O)cc1
- composite z-score [1]: 1.55
- z-score [2]: 0.758 (inactive)
- z-score [3]: 0.936 (inactive)
- z-score [4]: 1.14 (inactive)
- composite z-score [5]: 2.39
- z-score [6]: -0.672 (inactive)
- composite z-score [7]: 0.0769
- composite z-score [8]: 0.744
- composite z-score [9]: 1.13
- composite z-score [10]: 0.346
- composite z-score [11]: 0.915
- composite z-score [12]: 0.39
- composite z-score [13]: 0.673
- z-score [14]: -0.285 (inactive)
- composite z-score [15]: 0.929
- composite z-score [16]: 0.88
- composite z-score [17]: 0.591
- composite z-score [18]: 0.763
- composite z-score [19]: 0.198
- composite z-score [20]: 0.635

SMILES: CCOC(=O)C[C@H]1[C@H](OC(=O)Cc2ccc3c(c2)OCO3)[C@@H](NC(=O)Cc2ccc(OC)cc2)c2cc(OCCCO)ccc2N1C(=O)c1ccc2ccccc2n1
- composite z-score [1]: 0.317
- z-score [2]: -2.05 (inactive)
- z-score [3]: -1.34 (inactive)
- z-score [4]: 0.758 (inactive)
- composite z-score [5]: 0.708
- z-score [6]: 2.08 (inactive)
- composite z-score [7]: -0.137
- composite z-score [8]: 0.14
- composite z-score [9]: 0.32
- composite z-score [10]: -0.146
- composite z-score [11]: 0.0382
- composite z-score [12]: -0.189
- composite z-score [13]: -0.265
- z-score [14]: -0.95 (inactive)
- composite z-score [15]: 0.355
- composite z-score [16]: 0.415
- composite z-score [17]: 0.516
- composite z-score [18]: -0.114
- composite z-score [19]: 0.567
- composite z-score [20]: 0.825

SMILES: COc1ccc(-c2nc(-c3ccccc3)c3c(c2C)CO[Si]3(C(C)C)C(C)C)cn1
- composite z-score [1]: 0.569
- z-score [2]: -0.195 (inactive)
- z-score [3]: -0.391 (inactive)
- z-score [4]: -0.0892 (inactive)
- composite z-score [5]: 0.498
- z-score [6]: -1.5 (inactive)
- composite z-score [7]: -0.162
- composite z-score [8]: 1.09
- composite z-score [9]: 0.0188
- composite z-score [10]: 0.0361
- composite z-score [11]: -0.18
- composite z-score [12]: -0.0958
- composite z-score [13]: -0.505
- z-score [14]: 0.0313 (inactive)
- composite z-score [15]: 0.984
- composite z-score [16]: 0.729
- composite z-score [17]: -0.0277
- composite z-score [18]: 0.446
- composite z-score [19]: 0.125
- composite z-score [20]: 0.468

SMILES: CCCCCCc1nc(C2CC2)cc2c1[Si](C(C)C)(C(C)C)O[C@H]2c1ccccc1
- composite z-score [1]: -0.147
- z-score [2]: -0.746 (inactive)
- z-score [3]: -0.575 (inactive)
- z-score [4]: -0.513 (inactive)
- composite z-score [5]: -0.624
- z-score [6]: -1.28 (inactive)
- composite z-score [7]: -0.0798
- composite z-score [8]: 0.639
- composite z-score [9]: 0.356
- composite z-score [10]: 0.0122
- composite z-score [11]: 0.454
- composite z-score [12]: -0.312
- composite z-score [13]: -0.191
- z-score [14]: 0.214 (inactive)
- composite z-score [15]: 0.402
- composite z-score [16]: -0.213
- composite z-score [17]: 0.341
- composite z-score [18]: 0.274
- composite z-score [19]: 0.546
- composite z-score [20]: 0.741

SMILES: O=C1O[C@H](c2ccccc2)[C@H](c2ccccc2)N2[C@H]1[C@@H](C(=O)Nc1nc3ccccc3s1)[C@]1(C(=O)Nc3ccccc31)[C@H]2c1ccc(OCCO)cc1
- composite z-score [1]: 1.31
- z-score [2]: 1.48 (inactive)
- z-score [3]: 1.95 (inactive)
- z-score [4]: 3.31 (inactive)
- composite z-score [5]: 1.96
- z-score [6]: 0.0528 (inactive)
- composite z-score [7]: -0.0446
- composite z-score [8]: 1.5
- composite z-score [9]: 1.05
- composite z-score [10]: 0.0162
- composite z-score [11]: 1.35
- composite z-score [12]: 0.07
- composite z-score [13]: 0.341
- z-score [14]: -0.472 (inactive)
- composite z-score [15]: 0.841
- composite z-score [16]: 1.31
- composite z-score [17]: 0.836
- composite z-score [18]: 1.36
- composite z-score [19]: 1.31
- composite z-score [20]: 0.715

SMILES: [N-]=[N+]=NCc1ccccc1[C@H]1OC(c2ccc(OCCCO)cc2)=N[C@@]1(CCS(=O)(=O)c1ccccc1)C(=O)NCC(O)CO (stereo not given in full)
- composite z-score [1]: 1.56
- z-score [2]: 0.633 (inactive)
- z-score [3]: -0.107 (inactive)
- z-score [4]: 3.65 (inactive)
- composite z-score [5]: 3.79
- z-score [6]: -0.28 (inactive)
- composite z-score [7]: 0.0761
- composite z-score [8]: 0.286
- composite z-score [9]: 1.06
- composite z-score [10]: 0.178
- composite z-score [11]: 1.54
- composite z-score [12]: 0.658
- composite z-score [13]: 1.18
- z-score [14]: 0.542 (inactive)
- composite z-score [15]: 1.32
- composite z-score [16]: 0.752
- composite z-score [17]: -0.0986
- composite z-score [18]: 0.264
- composite z-score [19]: -0.0898
- composite z-score [20]: 0.501

SMILES: COCCCNC(=O)[C@@]1(Cc2ccccc2N=[N+]=[N-])N=C(c2ccc(OCCCO)cc2)O[C@H]1c1ccccc1
- composite z-score [1]: 1.55
- z-score [2]: -0.22 (inactive)
- z-score [3]: -1.17 (inactive)
- z-score [4]: 0.388 (inactive)
- composite z-score [5]: 3.1
- z-score [6]: 0.478 (inactive)
- composite z-score [7]: 0.0894
- composite z-score [8]: 0.923
- composite z-score [9]: 0.74
- composite z-score [10]: -0.096
- composite z-score [11]: 1.55
- composite z-score [12]: 0.231
- composite z-score [13]: 1.01
- z-score [14]: 0.181 (inactive)
- composite z-score [15]: 0.911
- composite z-score [16]: 1.28
- composite z-score [17]: -0.338
- composite z-score [18]: 0.402
- composite z-score [19]: 0.157
- composite z-score [20]: 1.14

SMILES: CCCNC(=O)[C@@H]1c2ccccc2C(=O)N(C(C)C)[C@H]1c1ccc(CO)cc1
- composite z-score [1]: 0.541
- z-score [2]: 0.853 (inactive)
- z-score [3]: 0.668 (inactive)
- z-score [4]: -0.148 (inactive)
- composite z-score [5]: 0.618
- z-score [6]: 0.924 (inactive)
- composite z-score [7]: -0.0458
- composite z-score [8]: -0.231
- composite z-score [9]: -0.421
- composite z-score [10]: -0.196
- composite z-score [11]: 0.32
- composite z-score [12]: 0.02
- composite z-score [13]: 0.933
- z-score [14]: 0.844 (inactive)
- composite z-score [15]: -0.342
- composite z-score [16]: -0.307
- composite z-score [17]: -0.87
- composite z-score [18]: -0.961
- composite z-score [19]: -0.375
- composite z-score [20]: 0.534

SMILES: COc1ccc([Si](C)(C)[C@@H]2[C@@H](CC(=O)N(CCO)Cc3ccccc3)O[C@]3(C(=O)N(Cc4cccc(N5C(=O)c6cccc7cccc5c67)c4)c4ccccc43)[C@H]2C)cc1
- composite z-score [1]: 0.737
- z-score [2]: 0.121 (inactive)
- z-score [3]: -0.534 (inactive)
- z-score [4]: 2.09 (inactive)
- composite z-score [5]: 0.36
- z-score [6]: 2.11 (inactive)
- composite z-score [7]: -0.259
- composite z-score [8]: 1.33
- composite z-score [9]: 0.455
- composite z-score [10]: -0.115
- composite z-score [11]: 1.5
- composite z-score [12]: -0.277
- composite z-score [13]: 0.246
- z-score [14]: -1.11 (inactive)
- composite z-score [15]: 0.0691
- composite z-score [16]: -0.727
- composite z-score [17]: 0.412
- composite z-score [18]: 1.4
- composite z-score [19]: 0.816
- composite z-score [20]: 0.539
